Several values for one entry are separate records, joined by “and”; a condition that tells them apart may be missing. Equal values may be shown once. Results filed as inconclusive are left out. Where a call stands in place of a potency, no number is given. Activity calls are given as the source filed them. Calls follow the shape of the full dose curve.
Potency is read from the fitted curve at half-maximal effect.

The experiment is described as follows: qHTS assay to identify small molecule agonists of the endoplasmic reticulum stress response signaling pathway - cell viability counter screen (AID 1159517). Also: nearly all actives have a fitted effect of over 50% in size. The conditions noted are these: ESRE-bla HeLa viability, CellTiter-Glo luminescence, 5 h; series mostly up to 61 µM. The source says:
U.S. Tox21 Program National Center for Advancing Translational Sciences [NCATS] NIH Chemical Genomics Center [NCGC] U.S. Environmental Protection Agency [EPA] National Institutes of Environmental Health Sciences [NIEHS] National Toxicology Program [NTP] U.S. Food and Drug Administration [FDA] Tox21 Assay Overview: Endoplasmic Reticulum (ER) plays an important role in cellular signaling, protein folding/maturation, stress response, lipid biosynthesis, calcium storage and release etc. Under stress conditions, proteins in ER misfold or unfold, and leading to the expression of ER stress responsive genes. ER stress has been associated with a variety of pathophysiological conditions such as cancer, inflammation, neurodegenerative diseases, diabetes, ischemic heart disease etc. To identify the compounds that induce ER stress response, an ER stress reporter cell line, CellSensor ESRE-bla HeLa (Life Technologies, Carlsbad, CA) containing a beta-lactamase reporter gene under control of the Endoplasmic reticulum Stress Response Element (ESRE) was used to screen Tox21 10K compound library. The cytotoxicity of the Tox21 compound library against the ESRE-bla HeLa cell line was tested in parallel by measuring cell viability using the CellTiter-Glo assay in the same wells.
Tox21 Assay Protocol Summary: ESRE-bla HeLa cells were dispensed at 1,500 cells/6 uL of assay medium per well into black wall/clear-bottom 1536-well plates using a Multidrop Combi (ThermoFisher Scientific, Waltham, MA) dispenser. After the assay plates were incubated at 37 C and 5% CO2 for an overnight, 23 nL of compounds dissolved in DMSO, positive controls or DMSO only was transferred to the assay plate by a Pintool station (Kalypsys, San Diego, CA). The assay plates were incubated at 37 C and 5% CO2 for 5 hr. One uL of LiveBLAzer B/G FRET substrate (Life Technologies) was added using a FRD (Flying Reagent Dispenser, Aurora Discovery, San Diego, CA) and the plates were incubated at room temperature for 2 hr. Fluorescence intensity (405 nm excitation, 460 nm and 530 nm emissions) was measured using an Envision plate reader (PerkinElmer, Shelton, CT). For cytotoxicity, 4 ul/well of CellTiter-Glo reagent was added into the assay plates using an FRD. After 30 min incubation at room temperature, the luminescence intensity was measured using a ViewLux plate reader (PerkinElmer).
A general note: Quantitative high-throughput screening tests each substance at several concentrations.
In the case of `Cc1cc(C)c(/C=C2\C(=O)Nc3ccccc32)[nH]1`, the Potency entry was “inactive”. Take `CC1(C)CCC[C@]2(C)[C@H]3CCO[C@]3(C)CC[C@@H]12`: the Potency result was “inactive”. The same measure for `CCCCCCCCCCCCOC(=O)c1ccc(O)cc1`: “inactive”; for `CN(C)Cc1ccccc1O`: “inactive”; for `C/C=C/C=C/COC(=O)C(C)C`: “inactive”. In the case of `O=c1[nH]c2ccccc2n1CCCN1CCN(C(c2ccccc2)c2ccccc2)CC1`, the Potency entry was “inactive”. `O=C1CCCCCCCCCCCCCCCO1`: the Potency entry was “inactive”.

For `CC(C(=O)O)c1ccc2c(c1)[nH]c1ccc(Cl)cc12` (stereo not given), the Potency result is “inactive”. The same measure for `CCN(CCN)c1cccc(C)c1`: “inactive”.

As for `COc1cccc2c1C(=O)c1c(O)c3c(c(O)c1C2=O)C[C@@](O)(C(C)=O)C[C@@H]3O[C@H]1C[C@H](N)[C@H](O)[C@H](C)O1`, the Potency was 952 nM (active). Consider `CC(C)OC(=O)C(O)(CC(=O)O)CC(=O)O`, for which the Potency result was “inactive”. Turning to `O=C(O)Cc1ccccc1Nc1c(Cl)cccc1Cl`, the Potency result was “inactive”. Regarding `c1ccc(SSc2ccccc2)cc1`, the Potency result is “inactive”. Regarding `C=CC(=O)Nc1cc2c(Nc3ccc(F)c(Cl)c3)ncnc2cc1OCCCN1CCOCC1`, the Potency is 16900 nM (active).

`CC1(C)CCC[C@]2(C)[C@H]3CC(=O)O[C@]3(C)CC[C@@H]12`: the Potency result is “inactive”. For `CCCCOC(=O)CC`, the Potency result is “inactive”. As to `COc1cc(C)ccc1O`, the Potency result was “inactive”.

Consider `O=[N+]([O-])c1ccc(O)cc1C(F)(F)F`, for which the Potency result is “inactive”. The same measure for `Fc1ccc(C(c2ccc(F)cc2)N2CCNCC2)cc1`: “inactive”; for `[Cl][Pt-2]([Cl])([Cl])[Cl]`: “inactive”. `CCCCCCC1CCCC(=O)O1` (stereo not given): the Potency result was “inactive”. With `Cc1cc(=O)oc2cc(O)cc(O)c12`, the Potency entry is “inactive”. With `CN1CCCCC1CCN1c2ccccc2Sc2ccc(S(C)=O)cc21` (stereo not given), the Potency result was “inactive”. Consider `CC(=O)[C@H]1CC[C@H]2[C@@H]3CCC4=CC(=O)CC[C@]4(C)[C@H]3CC[C@]12C`, for which the Potency entry is “inactive”. Regarding `O=S(=O)(O)c1ccc(N=Nc2c(O)ccc3ccccc23)cc1`, the Potency entry is “inactive”. Turning to `[Cu+]`, the Potency result is “inactive”. As for `CCO[C@@H]1O[C@H](C(COCc2ccccc2)OCc2ccccc2)[C@H](OCc2ccccc2)[C@H]1O` (stereo not given in full), the Potency result is “inactive”. As for `OC/C=C/CO`, the Potency entry was “inactive”. As for `COC(=O)C1=C(C)NC(C)=C(C(=O)OCCN2CCN(C(c3ccccc3)c3ccccc3)CC2)C1c1cccc([N+](=O)[O-])c1` (stereo not given), the Potency result was “inactive”. On to `c1ccc(C(O[C@@H]2CCCN(CCc3ccc4c(c3)OCO4)C2)c2ccccc2)cc1`, for which the Potency entry is “inactive”. The same measure for `COC1=C(OC)C(=O)C(CCCCCCCCCCO)=C(C)C1=O`: “inactive”. As for `COc1ccc(-c2coc3cc(O)ccc3c2=O)cc1`, the Potency result was “inactive”.

With `O=c1c(O)c(-c2ccc(O)cc2O)oc2cc(O)cc(O)c12`, the Potency result is “inactive”.

Take `Cc1cc(-n2nc3ccc(Cl)cc3n2)c(O)c(C(C)(C)C)c1`: the Potency result was “inactive”. The same measure for `O=C(/C=C/c1ccccc1)OC/C=C/c1ccccc1`: “inactive”. Turning to `CC[C@H](C)COC(=O)/C=C/c1ccc(N=Cc2ccc(OC)cc2)cc1`, the Potency entry was “inactive”.

As to `Cc1nc(-c2ccc(Cl)cc2)oc1COC(C)(C)C(=O)O`, the Potency result is “inactive”. For `Cc1c(C)c2c(c(C)c1OC(=O)c1cccnc1)CC[C@@](C)(CCC[C@H](C)CCC[C@H](C)CCCC(C)C)O2`, the Potency entry was “inactive”.

Take `CCCNCCC`: the Potency entry was “inactive”. For the molecule `CCCCCCCCCCCCCC[N+](C)(C)Cc1ccccc1`, the Potency is 17.7 µM (active) and 23.9 µM (active).

(Values after PubChem BioAssay (Tox21).)
